Where “and” joins values, the source holds several entries; their conditions need not be identical. Identical values can stand only once. Results filed as inconclusive are left out. Calls of active or inactive are those of the source. Calls come from the whole dose curve; as a rule, active = well fitted inhibition curve with a large enough effect; inconclusive = small, poorly fitted or top-dose-only effect; inactive = flat fitted curve, though single readings scatter.

The source of these data is PubChem BioAssay (NCATS).
% is set by controls: 0 for no effect and ±100 for the full control effect.

This assay has as its system CRL-7250. The assay can be described thus: Cytotoxic Profiling of Annotated Libraries Using Quantitative High-Throughput Screening (AID 1296008). Note: nearly all actives have a fitted effect of over 60% in size. Particulars: Five cell lines viability, CellTiter-Glo ATP luminescence, 48-72 h; max response: active compounds read low. In a few lines:
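Cytotoxicity was measured as CellTiter-Glo ATP luminescence, read after 10 min at room temperature. Compound treatment of the cells lasted 48 or 72 hr at 37 degrees Celsius in a qHTS format.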
A general note: In ATP-based viability assays light output follows the ATP content of the culture.
For `CC12CCC3C(C)(C)C(O)CCC3(C)C1Cc1c(oc(C(=O)O)cc1=O)O2` (centres undefined), the result was inactive.

`Cc1cc(O)cc(Oc2cc(C)c(C(=O)O)c(O)c2)c1`: the max response was -27.9% (inactive).

For the molecule `C[C@@H]1O[C@@H](O[C@@H]2[C@@H](O)[C@H](O[C@@H]3[C@@H](O)[C@@H](O)[C@H](O[C@H]4[C@H](OC(=O)[C@]56CCC(C)(C)C[C@H]5C5=CCC7[C@@]8(C)C[C@H](O)[C@H](O[C@@H]9O[C@@H](C)[C@H](O)[C@@H](O)[C@H]9O)[C@@](C)(CO)C8CC[C@@]7(C)[C@]5(C)C[C@H]6O)O[C@H](C)[C@H](O)[C@@H]4O)O[C@H]3C)OC[C@H]2O)[C@H](O)[C@H](O)[C@H]1O` (some centres undefined), the max response is 4.2% (inactive).

As for `CC1CCC2(O1)C(C)(C)CC(O[C@@H]1O[C@H](CO[C@@H]3OC[C@](O)(CO)[C@H]3O)[C@@H](O)[C@H](O)[C@H]1O)CC2(C)O` (some centres undefined), the max response was -0.207% (inactive).

Take `C[C@@]12C[C@]3(O)O[C@H](O1)[C@]1(COC(=O)c4ccccc4)[C@H]3C[C@@]12O[C@@H]1O[C@H](COC(=O)c2ccccc2)[C@@H](O)[C@H](O)[C@H]1O`: the max response is -3.18% (inactive).

Regarding `C=C1CC[C@H]2[C@@H](/C=C(\C)C(=O)[C@@]3(OC(C)=O)C[C@H](C)[C@H](OC(C)=O)[C@@H]3[C@H]1OC(C)=O)C2(C)C`, the molecule was called inactive.

Regarding `NCc1c[nH]c(=S)n1C1CCc2c(F)cc(F)cc2C1` (centres undefined), the max response is -1.6% (inactive).

For `C/C=C/C1=CC2=CC(=O)C(C)(O)C(OC(=O)c3c(C)cc(O)cc3O)C2CO1` (centres undefined), the max response is 1.95% (inactive).

In the case of `O=C1NC(=Nc2ccccc2F)S/C1=C\c1ccc(C(=O)O)cc1`, the max response is -10.7% (inactive).

Turning to `C=C[C@H]1[C@H](O[C@@H]2O[C@H](CO[C@@H]3OC[C@](O)(CO)[C@H]3O)[C@@H](O)[C@H](O)[C@H]2O)OC=C2C(=O)OCC[C@H]21`, the call was inactive.

With `CNC(=O)O[C@H]1COc2ccc(N3CCN(C4COC4)CC3)cc2[C@@H]1NC(=O)c1ccc(F)cc1`, the max response is -2.36% (inactive).

Turning to `CC(=O)[C@@H]1CC[C@]2(C(=O)O)CC[C@]3(C)C(CCC4[C@@]5(C)CC[C@H](O)C(C)(C)C5CC[C@]43C)C12` (some centres undefined), the result was inactive.

In the case of `O=C(NCC(=O)N1CC[C@H](NC2CCC(O)(c3ccc(-c4ncccn4)cn3)CC2)C1)c1cccc(C(F)(F)F)c1` (some centres undefined), the max response was -2.44% (inactive).

On to `COC(=O)C[C@@H]1C(C(=O)O)=CO[C@@H](O[C@@H]2O[C@H](CO)[C@@H](O)[C@H](O)[C@H]2O)/C1=C\COC(=O)/C=C\c1ccccc1`, for which the max response was -11.7% (inactive).

For the molecule `CC(=O)NCCCCn1c2c(c3ccccc31)C(=O)NCC2`, the max response was 4.55% (inactive).

On to `COC(=O)C1C(c2ccc(O)cc2)C(C(=O)OC)C1c1ccc(O)cc1` (centres undefined), for which the max response is -3.45% (inactive).

As to `CC(=O)N1c2ccccc2C2(O)CC3C(=O)NC(CC(C)C)C(=O)N3C12` (centres undefined), the max response was 1.79% (inactive).

Regarding `CC(C)C1=CC2=CCC3[C@](C)(CCC[C@@]3(C)C(=O)O)C2CC1O` (some centres undefined), the max response is -2.15% (inactive).

Regarding `C[C@@H]1O[C@@H](OC[C@H]2O[C@@H](OCCc3ccccc3)[C@H](O)[C@@H](O)[C@@H]2O)[C@H](O)[C@H](O)[C@H]1O`, the max response is -0.537% (inactive).

In the case of `OCCc1ccc(O[C@@H]2O[C@H](CO)[C@@H](O)[C@H](O)[C@H]2O)c(O)c1`, the max response is 1.68% (inactive).

For the molecule `C/C=C(\C)C(=O)OC[C@H]1O[C@H](O[C@H]2O[C@H](CO)[C@@H](OC(=O)/C(C)=C/C)[C@H](O)[C@H]2O[C@@H]2O[C@H](CO)[C@@H](O)[C@H](O)[C@H]2O)[C@H](O[C@@H]2O[C@H](CO)[C@@H](O)[C@H](O)[C@H]2O)[C@@H](O)[C@@H]1O`, the max response is -3.07% (inactive).

As for `COc1cc([C@H]2OC[C@]3(OC(C)=O)[C@@H](c4ccc(O[C@@H]5O[C@H](CO)[C@@H](O)[C@H](O)[C@H]5O)c(OC)c4)OC[C@H]23)ccc1O`, the molecule was called inactive.

As for `CCn1nnnc1NCc1ccc(C(C)C)cc1`, the molecule was classed as inactive.

Consider `C=C1C[C@]23C[C@H]1CC[C@H]2[C@]1(C)CCC[C@@]2(CO)C(=O)O[C@H]([C@H]21)[C@@H]3O`, for which the max response is -1.22% (inactive).

For `CC(=O)O[C@@H]1C[C@]2(C)[C@@]3(CCC4[C@@]5(C)CC[C@H](O[C@@H]6O[C@H](C(=O)O)[C@@H](O)[C@H](O[C@@H]7O[C@H](CO)[C@H](O)[C@H](O)[C@H]7O[C@@H]7O[C@@H](C)[C@H](O)[C@@H](O)[C@H]7O[C@@H]7OC[C@](O)(CO)[C@H]7O)[C@H]6O[C@@H]6O[C@H](CO)[C@H](O)[C@H](O)[C@H]6O)C(C)(C)C5CC[C@]42C)O[C@@H](O)[C@]12C3CC(C)(C)[C@@H](OC(=O)/C=C/c1ccc(O)c(O)c1)[C@@H]2OC(=O)/C=C/c1ccccc1` (some centres undefined), the max response is 3.23% (inactive).

Regarding `CC(C)CC(=O)OC[C@H]1O[C@@](COC(=O)CC(C)C)(O[C@H]2O[C@H](CO)[C@@H](O)[C@H](O)[C@H]2O)[C@@H](OC(=O)CC(C)C)[C@@H]1OC(=O)CC(C)C`, the max response was -0.942% (inactive).

For the molecule `NC(=O)c1cccc(-c2cc(O)cc(OC(=O)NC3CCCCC3)c2)c1`, the call was inactive.

For `CC1(C)CC(=O)N(CCCCN2CCN(c3ncccn3)CC2)C(=O)C1`, the result was inactive.

As for `C[C@H](NCc1ccc(OCc2ccccc2F)cc1)C(N)=O`, the molecule was classed as inactive.

`C[C@@H]1C(=O)O[C@H]2CC34[C@H]5C[C@@H](C(C)(C)C)C36[C@@H](OC(=O)[C@@H]6O)OC4(C(=O)O5)[C@]21O` (some centres undefined): the max response was -2.58% (inactive).

For the molecule `CC1CCC2(NC1)OC1C(=O)C3C4CCC5CC(O[C@@H]6O[C@H](CO)[C@@H](O)[C@H](O)[C@H]6O[C@@H]6O[C@@H](C)[C@H](O)[C@@H](O)[C@H]6O)CCC5(C)C4CCC3(C)C1C2C` (some centres undefined), the outcome was inactive.

In the case of `Cc1nn(C)c(COc2ccc(N3CCN(S(=O)(=O)N(C)C)CC3)cc2)c1-c1cccc2c(CCCOc3cccc4ccccc34)c(C(=O)O)n(CCN3CCOCC3)c12`, the max response was -5.39% (inactive) and -9.48% (inactive).

On to `C/C=C(\C)C(=O)O[C@H]1[C@H](O)[C@]2(COC(C)=O)[C@H](O)C[C@]3(C)C(=CCC4[C@@]5(C)CC[C@H](O[C@@H]6O[C@H](C(=O)O)[C@@H](O[C@@H]7O[C@H](CO)[C@@H](O)[C@H](O)[C@H]7O)[C@H](O)[C@H]6O[C@@H]6O[C@H](CO)[C@@H](O)[C@H](O)[C@H]6O)[C@](C)(CO)C5CC[C@]43C)[C@@H]2CC1(C)C` (some centres undefined), for which the max response was -9.07% (inactive).

As for `CC(C)=CC/C=C(/C)[C@H]1CC[C@]2(C)[C@@H]1[C@H](O)CC1[C@@]3(C)CC[C@H](O)C(C)(C)[C@@H]3[C@@H](O[C@@H]3O[C@H](CO)[C@@H](O)[C@H](O)[C@H]3O[C@@H]3O[C@@H](C)[C@H](O)[C@@H](O)[C@H]3O)C[C@]12C` (some centres undefined), the max response is -7.49% (inactive).

Turning to `OC[C@H]1O[C@@H](Oc2cc(O)cc(/C=C/c3ccc(O)cc3)c2)[C@H](O)[C@@H](O)[C@@H]1O`, the result was inactive.

As to `CC(C)=CCc1ccc(Oc2c(O)cc(C)cc2CO)c(C(=O)O)c1O`, the max response was -1.26% (inactive).

As to `CC(=O)N(O)CCCCCN1C(=O)CCC1=O`, the call was inactive.

Consider `CC(C)NC[C@H](O)COc1ccc(CCOCC2CC2)cc1`, for which the max response was -3.5% (inactive).

Take `C=CCc1ccc(O[C@@H]2O[C@H](CO)[C@@H](O)[C@H](O)[C@H]2O)c(OC)c1`: the max response is -5.9% (inactive).
